Source: PubChem
TRHR enhancer-1 – allosteric enhancers of human TRH receptor | AID 493056 | 360,000 compounds, 0.66% hits | P34981 | TRHR cells, fluo-8 calcium fluorescence, EC20 TRH enhancement | enhancement, % at 2 µM; in the data active = enhancement above about 30%
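TRHR-expressing cells loaded with fluo-8 calcium dye were read kinetically (ex 480/em 530) during compound addition, then stimulated with an EC20 of TRH (10 nM final). Enhancement of the Gq-mediated intracellular calcium response was scored.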
D1 potentiator – enhances dopamine response at the human D1 receptor | HEK293 TREx D1 cells, calcium flux, dopamine EC20 potentiation | potentiation, % at 10 µM | 360,000 compounds, 0.036% hits; in the data active = potentiation above about 30%
Target sequence (P21728 whole entry, looked up): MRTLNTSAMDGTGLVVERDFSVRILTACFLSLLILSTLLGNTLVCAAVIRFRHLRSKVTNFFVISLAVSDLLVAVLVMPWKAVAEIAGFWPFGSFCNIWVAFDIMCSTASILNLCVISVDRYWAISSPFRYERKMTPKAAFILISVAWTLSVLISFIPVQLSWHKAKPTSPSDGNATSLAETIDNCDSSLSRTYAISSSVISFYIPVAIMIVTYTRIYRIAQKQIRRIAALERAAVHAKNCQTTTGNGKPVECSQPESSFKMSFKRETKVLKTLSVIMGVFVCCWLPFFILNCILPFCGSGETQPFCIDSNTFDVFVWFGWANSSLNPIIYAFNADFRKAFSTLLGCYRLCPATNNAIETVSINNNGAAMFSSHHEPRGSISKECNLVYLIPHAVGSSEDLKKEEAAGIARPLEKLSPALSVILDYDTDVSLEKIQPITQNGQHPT
D1 agonist – human D1 receptor agonism | 360,000 compounds, 1% hits | activation, % at 2 µM | HEK293 T-REx D1 cells, calcium flux, agonist mode | P21728
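Agonism was scored from calcium flux recorded over 180 s (1 read/s) after pintool compound addition, following a 10-cycle baseline. Cells were inducible force-coupled HEK293 TREx D1, plated overnight at 30 C and loaded with no-wash calcium dye.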
TRHR agonist-1 – agonists of human TRH receptor; P34981; TRHR cells, calcium flux fluo-8, FDSS agonist mode; activation, % at 2 µM; 360,000 compounds, 0.18% hits; AID 493084
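Steps: seed TRHR cells overnight; add fluo-8 no-wash Ca dye, RT 30 min–1.5 h; record 10 s baseline; pin-transfer compounds; monitor fluorescence 1 cycle/s for the agonist window. Calcium increases flag candidate agonists.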
D1 antagonist – human D1 dopamine receptor antagonism; activity change, negative = inhibition, % at 10 µM; 360,000 compounds, 3.2% hits; HEK293 TREx D1 cells, calcium flux, dopamine EC80; hits give low values; in the data active = activity change below about -30%
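Compound effects on dopamine-evoked calcium signalling were measured in tetracycline-induced HEK293 Trex D1 cells. Dopamine at EC80 followed a 180 s compound pre-read, and fluorescence was tracked kinetically for 180 s more.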
TRHR enhancer-2 – confirmation of human TRH receptor allosteric enhancers | activity change, negative = inhibition, % at 46.1 µM | shares compounds with TRHR enhancer-1 | TRH receptor cell assay, enhancer confirmation qHTS | AID 493076 | 970 tested, under 10 active; active = well fitted curve in the direction sought with a large enough effect; inconclusive = small, poorly fitted or top-dose-only effect, or another doubt; inactive = no such curve, though single readings can be large; an effect the other way counts as inactive or inconclusive;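 note: compound effect scored on response to added TRH at EC20 of 10 nM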
TRHR agonist-2 – confirmation of human TRH receptor agonists; shares compounds with TRHR enhancer-1; AID 493078; 970 compounds, 8% hits; TRHR-expressing cells, agonist activation read-out; Potency, µM (titrated, usually from 46.1 µM), most hits filed as activators; active = well fitted curve in the direction sought with a large enough effect; inconclusive = small, poorly fitted or top-dose-only effect, or another doubt; inactive = no such curve, though single readings can be large; an effect the other way counts as inactive or inconclusive; note: nearly all actives have a fitted effect of over 75% in size
Of the large screens only hits and unclear results are named; the others gave an inactive call (follow-up assays come after a bar, where shown); ! = not confirmed by another sample. This is a sample that favours compounds with a hit; in the whole collection about 4.6% have one here. Cut-off read from the data, not from the text of the source, unless noted: active = activation above about 30%; inactive = the rest.

CCOc1ccc(N2C(=O)NC(=O)/C(=C\c3ccc(N4CCCCC4)o3)C2=O)cc1	D1 agonist 85, TRHR agonist-1 31 | TRHR enhancer-2 inactive | TRHR agonist-2 23µM
CCNC(=O)[C@H]1O[C@@H](n2cnc3c(N)ncnc32)[C@H](O)[C@@H]1O	TRHR enhancer-1 45 | TRHR enhancer-2 inconclusive | TRHR agonist-2 inactive
Cc1ccc(Cn2cccc(C(=O)Nc3cc(C)on3)c2=O)cc1	none (no result: D1 antagonist)
CCC1(CC)C(=O)N(C)C(=O)NC1=NC	D1 antagonist -35
C[C@H]1C(=O)O[C@@H]2CCN3CC=C(COC(=O)[C@](C)(O)[C@]1(C)O)[C@H]23	TRHR enhancer-1 43 | TRHR enhancer-2 inactive | TRHR agonist-2 inactive
CCOc1ccc(CN(CCc2ccc3c(c2)OCO3)Cc2ccc(CC)cc2)cc1	none
Cc1nn(CC(=O)N2CCC3(CC2)OCCO3)c(=O)c2cc3ccccc3n12	none
Cc1ccc(N2C(=O)CC(=O)NC2=O)c(C)c1	TRHR enhancer-1 109 | TRHR enhancer-2 inactive | TRHR agonist-2 inactive
CCOc1cccc(CNCCc2c(C)[nH]c3ccc(OC(F)(F)F)cc23)c1O	D1 agonist 117
Oc1ccc(C[C@H]2NCCc3cc(O)c(O)cc32)cc1O	D1 antagonist -90
CCOC(=O)C(NC(=O)C(Cc1ccc(N(CCCl)CCCl)cc1)NC(C)=O)C(C)C (centres undefined)	none
COc1ccc(OCC(=O)N2CCN(Cc3ccc(SC)cc3)CC2)cc1	D1 antagonist -38!
O=C(N=Nc1c(O)[nH]c(=O)[nH]c1=O)C1COc2cc3ccccc3cc2O1 (centres undefined)	none
Cc1cccc(NC(=O)Cn2cc(C(=O)c3ccccc3)c3ccccc32)c1	none
COCCNC(=O)c1c(NC(=O)c2ccc(Br)o2)n(Cc2ccccc2)c2nc3ccccc3nc12	D1 agonist 37
CCOc1ccc2nc(NC(=O)c3cccn(Cc4ccccc4Cl)c3=O)sc2c1	none
Cc1cccc(NC(=O)COC(=O)c2cc(C)n(C3CC3)c2C)c1	none
NC1CCc2cc(O)c(O)cc2C1 (centres undefined)	D1 agonist 77, D1 antagonist -102
O=Cc1cn(Cc2ccccc2F)c2ccccc12	none
C=C(CC1CC(O)[C@]2(C)OC3CC4OC5C[C@]6(C)O[C@]7(C)CCC8OC9C[C@]%10(C)OC%11C(C)=CC(=O)OC%11CC%10OC9C[C@@H](C)C8OC7CC6O[C@]5(C)C/C=C\C4OC3CC2O1)C(=O)O (some centres undefined)	TRHR enhancer-1 50 | TRHR enhancer-2 inconclusive | TRHR agonist-2 inactive
O=C(Nc1ccc(Cl)cc1C(=O)c1ccccc1)c1ccco1	D1 antagonist -33
Cc1ccc(/C=C2/C(=O)NC(=O)N(Cc3ccc(F)cc3)C2=O)o1	none
CN1CCN(c2ccc(S(=O)(=O)C(F)(F)F)cc2[N+](=O)[O-])CC1	TRHR enhancer-1 43 | TRHR enhancer-2 inactive | TRHR agonist-2 inactive
Cc1ccc(NC(=O)CN2C(=O)CN=C(c3ccccc3)c3ccccc32)c(C)c1	none
CC(C)[C@@]1(NC(=O)[C@@H]2C[C@@H]3c4cccc5[nH]cc(c45)C[C@H]3N(C)C2)O[C@@]2(O)[C@@H]3CCCN3C(=O)[C@H](Cc3ccccc3)N2C1=O	D1 antagonist -68
CCCCCCC(C)(C)c1ccc([C@@H]2C[C@H](O)CC[C@H]2CCCO)c(O)c1	none
Cc1ccc(OCC(=O)Nc2ccc(Cl)cc2C(=O)c2ccccc2)cc1C	none
O=C(Nc1ccc(C(F)(F)F)cc1)OC1CN2CCC1CC2 (centres undefined)	D1 agonist 30
Cc1cc(OCC(=O)N2CCN(CCc3ccncc3)CC2)ccc1Cl	none
CCCSc1nc2ccccc2c(=O)n1-c1ccccc1OC	none
O=C(Nc1ccc2c(c1)OCO2)c1cccn(Cc2ccccc2)c1=O	none (no result: D1 antagonist)
COC(=O)C(O)(c1ccc(NC(=S)NC(=O)c2ccc(Cl)cc2Cl)c(C)c1)C(F)(F)F (centres undefined)	D1 agonist 46, D1 antagonist -52
FCCN(CCF)c1cccc(Cl)c1	D1 antagonist -34
CCN(CC)c1ccc(/C=N/c2sc3c(c2C#N)C2CCN3CC2)c(O)c1	D1 agonist 247, TRHR agonist-1 52
CN1CCN(Cc2ccccc2Sc2ccccc2)CC1	D1 agonist 53
C=C(C=O)CC1CC(O)[C@]2(C)OC3C[C@@H]4OC5C[C@]6(C)O[C@]7(C)CCC8OC9C[C@]%10(C)OC(/C(C)=C\CO)C(O)CC%10OC9CC(C)C8OC7CC6O[C@]5(C)C/C=C\C4OC3CC2O1 (some centres undefined)	none
COc1ccccc1OP(=O)(Nc1ccc(Br)cc1)Oc1ccccc1OC	D1 antagonist -47
CC(=O)c1cn(Cc2ccccc2F)c2ccccc12	D1 antagonist -55
Cc1cccc(Cn2cccc(C(=O)Nc3nc4ccccc4s3)c2=O)c1	none (no result: D1 antagonist)
COc1ccc(-n2c(/C=C\c3ccccc3F)nc3ccccc3c2=O)cc1OC	none
COC(=O)C(O)(c1ccc(N=Cc2ccccc2O)c(C)c1)C(F)(F)F (centres undefined)	none
CCC(=O)N1CC(=O)Nc2ccc(C)cc2C1c1ccc(F)cc1 (centres undefined)	none
Cc1[nH]c2ccc(OC(F)(F)F)cc2c1CCNCc1ccc(Cl)cc1	D1 agonist 41
CC(C)[C@@]1(NC(=O)[C@@H]2C=C3c4cccc5[nH]cc(c45)C[C@H]3N(C)C2)O[C@@]2(O)[C@@H]3CCCN3C(=O)[C@H](Cc3ccccc3)N2C1=O	none
Cc1[nH]c2ccc(OC(F)(F)F)cc2c1CCNCc1cccc([N+](=O)[O-])c1	none
O=S(=O)(c1ccccc1)N1CCN2CCCC2C1 (centres undefined)	TRHR enhancer-1 57 | TRHR enhancer-2 inactive | TRHR agonist-2 inactive
CC(=O)c1cn(Cc2ccccc2C#N)c2ccccc12	D1 antagonist -34
Cc1cc(-n2c(/C=C/c3cccs3)nc3ccccc3c2=O)ccc1Br	D1 antagonist -32
C/C(=N\N1CCCCCC1)c1c(O)n(-c2ccc(Cl)cc2)c(=O)[nH]c1=O	none
Cc1ccc(Cl)cc1NC(=O)N(Cc1ccc2c(c1)OCO2)C1CCN(Cc2ccccc2)CC1	none
CCOc1ccc2nc(NC(=O)c3cccn(Cc4ccccc4C)c3=O)sc2c1	none
CN1CCN(c2nc(N)c(Br)c(Cl)n2)CC1	D1 antagonist -34
Cc1ccc(OCC(=O)N2CCN(CCc3ccncc3)CC2)cc1C	none
COc1ccc2[nH]c(C)c(CCNCc3cccnc3)c2c1	D1 agonist 34
